According to PubChem BioAssay AID743446 (Broad Institute, 2014):
Measured potencies and affinities stand elsewhere. The source made the active and inactive calls. No rule for the calls is given here.

Assay: viability loss in HEK293 cells – cell-based, plate reader, cherry-picked samples, cytotoxicity control, dose response (AID 743446)
Settings: active compounds read low; at 26 µM unless noted

Compound	max activity
O=Cc1cn(Cc2cccc([N+](=O)[O-])c2)c2ccccc12	-15.2% [at 12 µM] (inactive)
COC(=O)c1ccc(NC(=O)CSc2nc3ccc(N4C(=O)C5C6C=CC(C6)C5C4=O)cc3s2)cc1 (stereo not given)	-25.2% (inactive)
O=C(O)c1nn(Cc2ccc(Cl)cc2Cl)c2ccccc12	19.3% [at 0.38 µM] (inactive)
CC(C)(C)n1cc(C(=O)c2ccc3ccccc3c2O)cn1	-8.13% (inactive)
CNC(=O)Oc1cccc(-c2cn3cc(Cl)ccc3n2)c1	27.7% [at 0.38 µM] (inactive)
